# In all, about 16,000 compounds went through this assay and about 5,100 (32%) were called active. About 25% were inconclusive and are not listed. The list shows a part of the results. A number with no mark means an inactive call. Calls come from the whole dose curve; as a rule, active = well fitted curve in the direction sought with a large enough effect; inconclusive = small, poorly fitted or top-dose-only effect, or effect the other way; inactive = no such curve, though single readings can be large or run the other way.
# Biological target: Cytochrome P450 3A4 (Homo sapiens) (UniProt P08684)
# Test: Cytochrome panel assay with activity outcomes
# Settings: recombinant CYP, pro-luciferin dealkylation, luminescence, p450-cyp3a4; series mostly up to 57.1 µM; activity, negative = inhibition: at the top concentration
# Experimental: The P450 gene superfamily is involved in the metabolism and clearance of xenobiotics. This assay used various human CYP P450 isozymes to measure the dealkylation of various pro-luciferin substrates to luciferin. The luciferin is then measured by luminescence after the addition of a luciferase detection reagent. Pro-luciferin substrate concentration in the assay was equal to its KM for its CYP P450 isozyme. Inhibitors and some substrates limit the production of luciferin, and decrease measured luminescence.
# NCGC Assay Protocol Summary:
# 1, Reagent, 2 uL, Isozyme and Pro-Luciferin
# 2, Library compounds, 23 nl, 40 uM to 0.24 nM dilution series
# 3, Controls, 23 nl, Isozyme specific inhibitor
# 4, Reagent, 2 uL, NADPH regeneration solution
# 5, Incubation time, 60 min, Isozyme specific temperature
# 6, Reagent, 4ul, Detection reagent
# 7, Incubation time, 20 min, Isozyme specific temperature
# 8, Detection, 1 sec, ViewLux luminescent read
# The luciferase-based P450-GloTM Screening Systems were obtained from Promega (Madison, WI) for CYP 1A2 (V9770), CYP 2C9 (V9790), CYP2 C19 (V9880), CYP 2D6 (V9890), and CYP 3A4 Luciferin-PPXE (V9910) and were adapted for 1,536-well microplates and an automated protocol. The control compounds furafylline for 1A2 (F124), sulfaphenazole for CYP 2C9 (S0758), ketoconazole for CYP 2C19 (K1003), quinidine for 2D6 (Q3625), and ketoconazole for 3A4 (K1003) were purchased from Sigma Aldrich (St. Louis, MO). Recombinant P450 enzymes were obtained from baculovirus constructs expressed in insect cells (BD/Gentest).
# Medium-binding white solid Kalypsys plates used. Mixtures kept on ice. 1A2: 10 nM 1A2, 100 uM Luc-ME, 100 mM KPO4; 2C9: 10 nM 2C9, 100 uM Luc-H, 25 mM KPO4; 2C19: 5 nM 2C19, 10 uM Luc-H EGE, 50 mM KPO4; 2D6: 5 nM 2D6, 30 uM Luc-ME EGE, 100 mM KPO4; 3A4: 10 nM, 25 uM Luc-PPXE. All amounts are reflected in their final concentration, working concentration is 2x.
# NADPH regeneration solution: 1.3 mM NADP+, 3.3 mM glucose-6-phosphate, 3.3 mM MgCl2, 0.4 U/mL glucose-6-phosphate dehydrogenase for all isozymes, 200 mM KPO4 for 3A4. Mixture prepared at RT but kept on ice during automated run.
# RT incubation in auxilliary plate hotel for 1A2, 2D6, and 3A4; 37C for 2C9 and 2C19.
# Keywords: P450, CYP1A2, CYP2C19, CYP2C9, CYP2D6, CYP3A4, Luciferase, MLSMR, MLSCN, NIH Roadmap, qHTS, NCGC
# % is set by controls: 0 for no effect and ±100 for the full control effect.
# Chain of Cytochrome P450 3A4 (Homo sapiens) (P08684 whole entry, looked up): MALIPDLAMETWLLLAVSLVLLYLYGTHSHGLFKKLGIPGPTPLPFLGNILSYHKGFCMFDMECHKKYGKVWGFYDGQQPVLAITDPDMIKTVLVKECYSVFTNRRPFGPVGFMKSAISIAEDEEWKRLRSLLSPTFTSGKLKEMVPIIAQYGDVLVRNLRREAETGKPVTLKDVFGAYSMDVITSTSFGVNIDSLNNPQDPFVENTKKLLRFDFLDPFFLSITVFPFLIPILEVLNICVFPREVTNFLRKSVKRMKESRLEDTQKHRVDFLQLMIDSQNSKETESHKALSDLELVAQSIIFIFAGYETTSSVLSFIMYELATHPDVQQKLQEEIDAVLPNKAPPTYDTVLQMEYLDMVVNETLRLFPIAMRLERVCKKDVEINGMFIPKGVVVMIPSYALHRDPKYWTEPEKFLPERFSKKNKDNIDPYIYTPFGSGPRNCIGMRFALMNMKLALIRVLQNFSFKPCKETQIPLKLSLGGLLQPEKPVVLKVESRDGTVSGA
SMILES,AC50,"activity, negative = inhibition"
O=C(c1ccncc1)N1CCC2(CC1)CCN(C(c1ccccc1)c1ccccc1)CC2,,20.4%
Clc1ccccc1-c1nc(N/N=C/c2cccnc2)c2ccccc2n1,1.41 µM (active),
CO/N=C\[C@@H](NS(=O)(=O)c1ccc(C)cc1)[C@H](C)/C=C\CC(=O)OC,,-67.3% [at 11.4 µM]
COC(=O)c1cc(NC(=O)/C=C/c2ccc3c(c2)OCO3)cc(C(=O)OC)c1,0.794 µM (active),
O=C(N/N=C/C1CCCCC1)c1ccccn1,,-7.05% [at 11.4 µM]
CN(C)S(=O)(=O)c1ccc(NC(=O)c2cc(F)c(F)cc2Cl)cc1,,14.8%
NC(N)=N/N=C(\c1ccc(Cl)cc1)C1CC1,,-13.1% [at 11.4 µM]
CCc1c(C(=O)NCc2ccc3c(c2)OCO3)[nH]c(C)c1C(C)=O,0.891 µM (active),
COCCn1c(=O)c(-c2ccc(Cl)cc2)nc2cnc(OC)nc21,7.94 µM (active),
O=[N+]([O-])c1cccc(-c2nc(-c3ccncc3)no2)c1,0.562 µM (active),
CCOC(=O)C1CCN(Cc2cnc(Oc3ccc(OC)cc3)s2)CC1,,9.79%
CC(=O)C1=NOC(CNC(=O)c2c(-c3ccccc3Cl)noc2C)C1 (stereo unspecified),15.8 µM (active),
COc1ccc(-c2nc3cnc(N4CCOCC4)nc3n(CCC#N)c2=O)cc1,,5.32%
N[C@@H](Cc1ncccn1)C(=O)O,,6.81% [at 11.4 µM]
CCCCNC(=O)C(=O)NC(C)CCc1ccccc1 (stereo unspecified),,1.86%
O=C(O)[C@H]1C[C@H](C(=O)O)N1,,-4.9%
Cc1ccc(C(=O)Nc2ccc3nccnc3c2)cc1,14.1 µM (active),
CC(CO)(CO)N=Cc1cc(I)cc(I)c1O,,-15.2% [at 11.4 µM]
CCc1cc2c(=O)n(-c3ccccc3)c(=S)[nH]c2s1,,-18.8%
CCC(=O)Nc1ccc(C(=O)CSc2nnc(-c3ccc(O)cc3)n2CC2CCCO2)cc1OC (stereo unspecified),14.1 µM (active),
CCn1c(CCCc2nc3c([nH]2)c(=O)n(C)c(=O)n3C)nc2c1c(=O)n(C)c(=O)n2C,,-26.8% [at 11.4 µM]
O=C(O)Cn1c(-c2ccccc2)nc2ccccc21,,3.83%
CN1CCN(NC(=O)c2ccccc2F)CC1,,4.34%
CCNc1ncc2nc(-c3ccc(F)cc3)c(=O)n(C)c2n1,,7.57%
CCCCOc1ccc(/C=C/C(=O)NCCc2nc3ccccc3[nH]2)cc1,12.6 µM (active),
Cc1ccc(S(=O)(=O)c2cc(N3CCOCC3)nc(-c3ccccc3)n2)cc1,,-13.7% [at 2.29 µM]

SMILES,AC50,"activity, negative = inhibition"
Cn1sc(NC(=O)c2ccccc2)nc1=O,,0.56%
CCOC(=O)CSc1n[nH]c(NC(=O)c2cccc(C(F)(F)F)c2)n1,,-5.41%
COc1ccc(O[C@H]2C=C[C@@H](c3ccccc3)O[C@H]2CO/N=C\C[C@@H]2C=C[C@H](OC(C)=O)[C@H](COC(C)=O)O2)cc1,3.98 µM (active),
O=C(Nc1ccccc1)[C@@]12C[C@@H]1/C(=N/O)c1ccccc1O2,,-18.7%
Cc1cc(C2C(C#N)=C(N)OC3=C2C(=O)CC(C)(C)C3)c(C)s1 (stereo unspecified),3.55 µM (active),
CN(C)/C=C/C(=O)c1ccc(F)cc1,,-10.5%
O=C(N[C@@]1(C(=O)O)C[C@@H]1c1ccccc1)c1ccccc1,,-6.56% [at 11.4 µM]
Cn1ncc2c(NCCc3ccccc3)nc(Cl)nc21,2 µM (active),
Cc1cccc(NC(=O)c2onc3c2CCCC3)c1C,,-26.3%
CCOC(=O)c1c(NC(C)=O)sc2c(OC)cccc12,2 µM (active),
CCCCN=C1N/C(=C\c2ccco2)C(=O)N1c1ccccc1,,-25.2%
Cc1cc(C)cc(N(C(=O)C2CCCC2)C2C=CS(=O)(=O)C2)c1 (stereo unspecified),,-15.4% [at 2.29 µM]
N#Cc1ccc(CN2CC[C@@]3(CCCN(C(=O)c4cc(C(F)(F)F)cc(C(F)(F)F)c4)C3)C2)cc1,5.01 µM (active),
CCN1CCN(c2nc3c(c(=O)[nH]c(=O)n3C)n2CCCSc2ncccn2)CC1,,1.03%
COc1cccc(-c2cncnc2NCCc2cnc[nH]2)c1,0.631 µM (active),
COc1cccc(-c2[nH]nc3c2C(c2ccsc2)C(C#N)=C(N)O3)c1 (stereo unspecified),7.08 µM (active),
CCOc1ccc(-c2nnc3n2N=C(c2ccc(OC)cc2)CS3)cc1,15.8 µM (active),
CCN(CC)CCOc1ccc2nc(N(C)C)sc2c1,,3.43%
CCC(C)(C)n1nnnc1C(c1ccc(C)cc1)N1CCC(C)CC1 (stereo unspecified),,21.5% [at 2.29 µM]
C/C(CCC(=O)OC[C@@H]1O[C@H](C#Cc2ccccc2)C=C[C@@H]1Oc1ccc(C)cc1)=N/O[C@@H](C)CN1CCCc2nc(C)c(C)cc21,3.98 µM (active),
COc1ccccc1-n1c(SCC(=O)Nc2ccccc2F)nc2[nH]ncc2c1=O,14.1 µM (active),
CCC/C=C(\CCC)C(NS(=O)(=O)c1ccc(Cl)cc1)c1ccccc1 (stereo unspecified),7.94 µM (active),
CCCS(=O)(=O)N1CCCC(C(=O)N2CCN(C(=O)OCC)CC2)C1 (stereo unspecified),,22.2%
CCN(CCCNC(=O)C1CCN(S(=O)(=O)CC)CC1)c1cccc(C)c1,11.2 µM (active),
Cc1noc(C)c1-c1cncnc1NC1CC1,7.94 µM (active),
COc1ccccc1-c1nccc(NCc2cccnc2)n1,2.51 µM (active),

SMILES,AC50,"activity, negative = inhibition"
O=C(c1ccc(C(F)(F)F)cc1)c1c[nH]c(C(=O)NCCCn2ccnc2)c1,1 µM (active),
O=C(Nc1ccccc1N1CCOCC1)c1ccccc1[N+](=O)[O-],,14.2%
CCC(=O)N1CCn2c1nc1ccccc12,,-0.0339%
CCCCSc1nc(C)cc(NC(=S)Nc2ccc(OC)cc2)n1,7.08 µM (active),
CCCC[C@@H]1C[C@H]1C(NC(=O)c1cccs1)c1ccc(C(F)(F)F)cc1 (stereo partly specified),3.16 µM (active),
COc1ccc(COC(=O)N/N=C(\C)CC(=O)Nc2c(C)cc(C)cc2C)cc1,1.78 µM (active),
COc1ccc(CNc2ncnc3ccc(-c4ccoc4)cc23)c(OC)c1,3.16 µM (active),
Cn1c(CNS(=O)(=O)c2ccc(F)cc2)n[nH]c1=S,,-10.2%
N#Cc1cccc(-c2nc3cnc(N4CCOCC4)nc3n(C[C@H]3CCCO3)c2=O)c1,,-0.471%
Nc1c(-c2ccccc2)cnn1-c1cccc([N+](=O)[O-])c1,14.1 µM (active),
Cc1ccccc1S(=O)(=O)Oc1ccccc1C(=O)Oc1ccccc1,,-12.1% [at 2.29 µM]
CC(C)NC(=O)N1CCC2(CC1)CCN(C(=O)c1cnccn1)CC2,,-5.47%
Cc1cnc(CNc2nc(-c3ccoc3)nc3ccccc23)cn1,12.6 µM (active),
O=c1c2cc(Br)ccc2[nH]c(=S)n1Cc1cccnc1,0.398 µM (active),
CN(C)CCCN1CC(C(=O)O)CC1=O (stereo unspecified),,-11.5%
CCOC(=O)c1c(NC(=O)CCC(=O)N2CCOCC2)sc2c1CC(C)(C)OC2,12.6 µM (active),
CN[C@@H](c1ccncc1)[C@@H](NC)c1ccncc1,5.01 µM (active),
CCCc1nc2ccccc2c(C(=O)OCC(=O)Nc2cccc(S(=O)(=O)N3CCOCC3)c2)c1CC,,-27.2% [at 2.29 µM]
Cc1ccc(Nc2ncccc2C(=O)NCc2cccs2)c(C)c1,12.6 µM (active),
CC(=O)c1c(N=CN(C)C)nc(C)nc1-c1ccccc1,,-8.85%
CCN(CC)CCNC(=O)Cn1nc(-c2ccc(C)cc2)ccc1=O,inactive,
Cc1cccc(OCCCC(=O)Nc2ccccc2C(F)(F)F)c1,14.1 µM (active),
CN(C)CCn1c(CO)nc2c1c(=O)n(C)c(=O)n2C,,-3.94% [at 11.4 µM]
COc1ccc(-c2nn3cnnc3s2)cc1OC,14.1 µM (active),
O=C(O)CCCc1ccc2ccc3ccccc3c2c1,,-10% [at 11.4 µM]
COc1cc2ccccc2cc1C(=O)Nc1ccc(S(=O)(=O)Nc2cc(C)on2)cc1,,6.01% [at 11.4 µM]

SMILES,AC50,"activity, negative = inhibition"
O=c1c(-c2cc(F)cc(F)c2)nc2cnc(N3CCOCC3)nc2n1C1CC1,,5.06%
CN(C)c1ccc(-c2cc(-n3ccnc3)ncn2)cc1,0.0631 µM (active),
O=c1oc2cc(N=Cc3ccc4c(c3)OCO4)ccc2c2ccccc12,3.98 µM (active),
CN1CCCC2(CCN(C(=O)c3cccn3C)CC2)C1,,-7.48%
O=C(O)CC[C@@H](NC(=O)c1ccccc1C(=O)O)C(=O)O,,2%
O=c1onc(-c2cccs2)n1Cc1ccccc1,,0.721%
Cc1ccc(N2C(=O)C(Cl)=C(NCc3ccccc3)C2=O)c(C)c1,,-82.7%
CN(Cc1cnc2nc(N)nc(N)c2n1)c1ccc(C(=O)N[C@@H](CCC(=O)O)C(=O)O)cc1,,-19.3%
Cc1ccnc(NS(=O)(=O)c2ccc(NC(=O)C3CCCNC3=O)cc2)n1 (stereo unspecified),,-19.1%
O=C(NCC1CCCO1)C1c2ccccc2C(=O)N1Cc1ccc2c(c1)OCO2 (stereo unspecified),1.41 µM (active),
CC(/C=C1\N=C(SCc2ccccc2Cl)SC1=O)=C\c1ccccc1,14.1 µM (active),
C=CCC(C(=O)OC)(C(=O)OC)c1ccc([N+](=O)[O-])cn1,,-25.4%
COc1cc(NC(=O)COC(=O)c2nc3nc(C)cc(C)n3n2)cc(OC)c1,,20% [at 2.29 µM]
FC(F)(F)c1ccccc1-c1ccc2ncnc(NC3CCNCC3)c2c1,,-26.8%
COc1ccc(CNC(=O)c2csc(Cc3ccc(OC)cc3)n2)cc1,3.16 µM (active),
Cc1cccc(-c2noc(-c3cc4ccccc4oc3=O)n2)c1,8.91 µM (active),
COc1cccc(C(C#N)N2N=C(C)CC2(C)C)c1O (stereo unspecified),,-11.6%
CC(C)C(=O)N[C@H]1CCCN1C(=O)/C=C\c1ccccc1,,-20.7% [at 11.4 µM]
NS(=O)(=O)c1cc2c(cc1Cl)N[C@@H](C(Cl)Cl)NS2(=O)=O,,-10% [at 25.6 µM]
COc1ccc(NC(=O)N2CCCC3(CCN(C(=O)c4csnn4)CC3)C2)cc1,15.8 µM (active),
O=c1c(-c2ccccc2)c(O)c2cccc3c2n1CCC3,,-13.8%
CC(=O)OC[C@@H]1O[C@H](C/C=N\OC[C@@H](O)COCc2ccco2)C=C[C@@H]1OC(C)=O,,-26.2% [at 11.4 µM]
C/C(CCN1CCCCc2nc(C)c(C)cc21)=N\OC[C@@H](O)COCc1ccco1,3.98 µM (active),
